This is one part of a sample in which hits are shown more often than they occur.
AMA1 RON2 block = qHTS for Inhibitors of AMA1-RON; Towards Development of Antimalarial Drug Lead: Primary Screen; Plasmodium falciparum AMA1 (3D7) - RON2 peptide interaction; AlphaScreen AMA1-biotinylated RON2 peptide binding; Potency, µM (titrated, usually from 58.2 µM), for inactives: at the top dose activity change, negative = inhibition, most hits filed as inhibitors; actives 0.2% (n = 360,000); AID 720542, 2013; active means well fitted inhibition curve with a large enough effect; inconclusive means small, poorly fitted or top-dose-only effect; inactive means no such curve, though single readings can be large or run the other way;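 further: potency means the concentration at half of the fitted maximal effect; 0% = vehicle wells and -100% = peptide control; nearly all actives have a fitted effect of over 45% in size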
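AMA1 (3D7) with his tag at 25 nM final met compounds first, then biotinylated RON2 peptide at 25 nM; detection used donor plus acceptor beads, 10 µg/mL apiece, read by AlphaScreen after 30 min at room temperature.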
Lassa entry inh = qHTS for Inhibitors of binding or entry into cells for Lassa Virus. Potency, µM (series often up to 37.9 µM), for inactives: at the top dose activity change, negative = inhibition, actives largely listed as inhibitors. AID 540256, 2011. actives 1.2% (n = 300,000). Lassa virus pseudotype entry inhibition, cell reporter; calls by dose curve; tested in HEK293 cells; further: potency means the concentration at half of the fitted maximal effect; on the % scale 0 is the no-effect control and ±100 the full control effect; nearly all actives have a fitted effect of over 50% in size
Marburg entry inh = qHTS for inhibitors of binding or entry into cells for Marburg Virus; actives 1.8% (n = 300,000); AID 540276, 2011; Marburg virus pseudotyped entry inhibition, cell reporter; Potency, µM (titrated, usually from 37.8 µM), for inactives: at the top dose activity change, negative = inhibition, actives largely listed as inhibitors; calls by dose curve; tested in HEK293 cells; further: potency means the concentration at half of the fitted maximal effect; on the % scale 0 is the no-effect control and ±100 the full control effect
CHX counter = Cycloheximide Counterscreen for Small Molecule Inhibitors of Shiga Toxin | cell reporter, cycloheximide protein synthesis inhibition counterscreen | max response, % | actives 12% (n = 300,000) | AID 2314, 2010; in the data active means max response mostly above about 13%, no sharp cut-off; inactive means mostly below about 14%; further: read at 38.3 µM for the half of the compounds with a filed dose; 0% is about no effect
Shiga inhibitor = A qHTS for Small Molecule Inhibitors of Shiga Toxin; Vero cells, Shiga toxin protein synthesis inhibition reporter; inhibition, % at 38.7 µM; actives 9.2% (n = 290,000); AID 2315, 2010; in the data active means inhibition mostly above about 28%, no sharp cut-off; inactive means mostly below about 43%; further: 0% is about no effect
The depositor's hits bear a star; ? = inconclusive; · = no result shown; + = active, no number; [ ] = dose if it differs, or a comment.

SMILES	AMA1 RON2 block	Lassa entry inh	Marburg entry inh	CHX counter	Shiga inhibitor
COc1cc(/C=C2\C(=N)N3N=CSC3=NC2=O)ccc1OS(=O)(=O)c1ccccc1	58.9%	20.3%[46.1 µM]	?	15.8*	18.4
COc1ccc(N2C(=O)[C@@H]3[C@H](C2=O)[C@H](C(C)=O)N2c4ccccc4C=C[C@@H]32)cc1	-6.5%	-1.0%	-2.3%	3.4	22.4
COc1ccccc1-c1nnc(SCC(=O)OC(C)C)o1	0.0%	-3.6%	7.8%	17.1	35.1*
O=C(CCc1nc2ccccc2c(=O)[nH]1)N1CCN(S(=O)(=O)c2ccc(Cl)c(C(F)(F)F)c2)CC1	3.0%	1.8%	-22.8%	·	·
CC(OC(=O)Cn1cnc2c1c(=O)n(C)c(=O)n2C)C(=O)NC1CCCCC1C (centres undefined)	19.9%	-9.5%	5.5%	·	·
O=C(NNC(=O)c1cc(O)c(O)c(O)c1)NC1CCCCC1	-17.1%	9.2%	21.0%	-2.8	-14.4
Cc1sc2ncn(CC(=O)NCC(=O)N3CCN(c4ccccc4F)CC3)c(=O)c2c1C	8.4%	-0.2%[46.1 µM]	27.5%[46.1 µM]	1.0	-3.9
CCOc1ccc(-c2nc(CCl)cs2)cc1	-12.1%	·	·	33.6*	153.0*
Brc1ccccc1-c1nnc(-c2cccnc2)o1	-10.4%	4.3%	13.4%	29.5*	48.9*
COc1cc(C(=O)Nc2nc3ccccc3[nH]2)cc(OC)c1OC	39.6%	10.7%	0.9%	10.0	18.8
Cc1cccc2sc(N(CCN(C)C)C(=O)c3ccc4c(c3)OCCO4)nc12	·	2.5%[46.1 µM]	·	·	·
CCOc1ccc(-c2nnc(N)s2)cc1	17.3%	-20.9%	24.5%	24.7*	141.8*
O=C(NCC1CC1)c1cccs1	1.2%	·	·	·	·
Nc1nc2ccc(O)cc2s1	12.9%	11.3%	3.2%	5.0	9.5
O=C(CCCOc1ccccc1)N1CCCc2ccccc21	-6.9%	6.0%	6.6%	49.1*	132.3*
CC(C)c1ccc(-n2c(-c3ccccc3)c[n+]3c2CCc2ccccc2-3)cc1	-9.8%	3.16µM*	?	-1.3	-3.9
COC(=O)C(C)N1C(=O)S/C(=C/c2cc(C)n(C(C)C)c2C)C1=O (centres undefined)	-26.8%	-26.9%	?	38.3*	105.7*
CC(Sc1nnc(-c2ccccc2Br)o1)C(=O)N1CCOCC1 (centres undefined)	15.9%	6.2%[46.1 µM]	2.0%[46.1 µM]	11.5	34.8
O=[N+]([O-])c1cc(Cl)ccc1Sc1cccc2cccnc12	-9.3%	-12.8%	-1.9%	-1.5	-13.0
O/N=C1/CCSc2ccccc21	2.3%	3.6%	3.6%	5.6	11.4
COc1ccc([C@H]2C=C3CN(C(=O)OC(C)(C)C)S(=O)(=O)[C@H]3C[C@H]2OC(=O)c2cccs2)cc1	-23.8%	·	·	1.7	8.5
Cc1nc(NC(=O)c2ccc(Br)s2)sc1C(=O)N(C)C	-0.6%	91.0%[14.3 µM]	?	44.3*	50.3*
Cn1ccnc1SCC(=O)Nc1ccc(Br)cc1C(F)(F)F	-2.1%	-2.2%	?	21.7*	116.7*
Cc1c(C(=O)c2cccc3ccccc23)c2cccc3c2n1[C@H](CN1CCOCC1)CO3	-20.9%	20.6µM*	8.91µM*	·	·
CC(C)c1ccc(NC(=O)CSc2ncccc2C(=O)Oc2cccc([N+](=O)[O-])c2)cc1	-1.4%	?	?	45.7*	35.8*
SMILES	AMA1 RON2 block	Lassa entry inh	Marburg entry inh	CHX counter	Shiga inhibitor
CCC(C)OC(=O)n1ccc(C(=O)Nc2nccs2)n1 (centres undefined)	36.6%	20.7%	6.9%	32.1*	68.3*
O=C(/C=C/N1CCOCC1)c1coc2ccccc12	13.9%	?	?	35.5*	62.7*
C/C(=N\NC(=O)c1n[nH]c2c1CCC2)c1ccco1	4.2%	?	?	25.8*	26.7
O=C(Nc1ccc2c(c1)OCO2)Nc1ccc(Br)cn1	0.1%	?	-5.3%	37.4*	82.6*
CCCCNC(=O)c1c(-c2ccccc2)c(-c2ccccc2)nn(C)c1=O	·	?	18.9%[46.1 µM]	·	·
Cc1ccnc(NC(c2ccccc2)c2ccc3cccnc3c2O)c1 (centres undefined)	-77.7%	?	?	·	·
Cc1cccc2cc3c(N)c(C(=O)N4CCOCC4)sc3nc12	19.5%	11.2µM*	?	50.5*	115.2*
Cc1ccccc1NC(=O)CSc1ccc(-c2cccs2)nn1	·	-11.7%[46.1 µM]	·	·	·
[O-]/[N+](=C\c1cccc(Br)c1)c1ccccc1	-4.6%	1.0%	15.2%[46.1 µM]	43.9*	82.2*
CCOC(=O)C(/C(C)=N/NC(=O)C1CC1c1ccccc1)C(C)C (centres undefined)	44.9%	2.06µM*	25.4%	3.8	-4.7
COc1ccc(NC(=O)C(CCCCNC(=O)OC(C)(C)C)NC(=O)OCc2ccccc2)cc1 (centres undefined)	16.8%[2.32 µM]	2.06µM*	9.7%	-2.9	-2.4
COc1cccc(CN(C(=O)c2cc3ccccc3oc2=O)C2CCS(=O)(=O)C2)c1 (centres undefined)	10.3%	0.7%[46.1 µM]	?	42.4*	79.2*
Cc1c(C)c2ccc(OCc3ccc(C(=O)O)o3)c(C)c2oc1=O	28.7%	4.11µM*	?	32.4*	58.4*
O=C(Nc1nc2ccccc2[nH]1)c1cccc([N+](=O)[O-])c1	103.7%	12.8%[46.1 µM]	?	46.6*	58.5*
COc1cc(OC)c(NC(=O)Nc2sc3nc4n(c(=O)c3c2C)CCC(C)CC4)cc1Cl (centres undefined)	·	·	-0.2%[46.1 µM]	·	·
COc1cccc(C(=O)N/N=C(\C)c2ccc(NC(=O)Cc3ccccc3)cc2)c1OC	0.8%	-3.0%[46.1 µM]	17.5%[46.1 µM]	18.4*	27.0
CSc1ccc(CCNC(=O)C2CCN(c3ncnc4c3nc3n4CCCCC3)CC2)cc1	·	2.1%[46.1 µM]	·	·	·
COc1ccc(C(=O)c2nccc3ccccc23)cc1	-8.2%	23.1%	?	36.8*	47.7
COc1ccc(Br)cc1CNC(=O)c1nn(-c2ccc(C)cc2)c(=O)c2c1c1ccccc1n2C	·	-0.4%[46.1 µM]	-3.9%[46.1 µM]	·	·
Cc1ccccc1-c1nc2cc(N)ccc2o1	7.2%	?	?	54.7*	87.1*
C/C(=N\Nc1cccc(Cl)c1)c1ccncc1	-10.2%	·	·	24.1*	31.3
Cc1cc(NCc2ccccn2)n2ncc(-c3ccc(Cl)cc3)c2n1	99.9%	-10.4%[46.1 µM]	?	29.4*	47.5*
COC(=O)c1ccc(COc2ccc(/C=N/Nc3cccc(C(=O)O)c3)cc2)cc1	3.5%	·	·	83.8*	108.8*
O=C(Oc1cccc(/C=N/NC(=O)c2ccccn2)c1)c1ccc([N+](=O)[O-])cc1	11.8%	?	-29.4%	-0.9	-18.1
Cc1cc2ncn(/N=C/c3ccc(-c4ccccc4)o3)c2cc1C	-17.1%	7.3%	-4.5%	7.1	-3.4
SMILES	AMA1 RON2 block	Lassa entry inh	Marburg entry inh	CHX counter	Shiga inhibitor
CC(NCC(O)COCCC12CC3CC(CC(C3)C1)C2)c1ccccc1 (centres undefined)	-6.6%	?	11.6µM*	-5.6	-17.2
CC(=O)c1cccc(OC(=O)C2=CC=CN3CCS(=O)(=O)N=C23)c1	-13.4%	·	·	·	·
Cn1ccnc1SCC(=O)Nc1ccc2nc(SCC(=O)NC3CC3)sc2c1	6.0%	-11.0%	?	32.9*	113.4*
CCN(C(=O)COc1ccc(F)cc1Br)c1c(N)n(Cc2ccccc2)c(=O)[nH]c1=O	-5.3%	·	·	·	·
Cc1ccc2nc(NC(=O)CSCc3ccccc3)sc2c1	-4.2%	22.8%	4.8%[46.1 µM]	8.1	-1.5
COC(c1ccccc1)c1nnc(CCC(=O)NC2CCCCC2)o1 (centres undefined)	5.7%	18.3%[46.1 µM]	0.2%[46.1 µM]	17.3*	25.9

Assay outcomes (PubChem)
